# Screening data as filed in PubChem.
# Shown is part of a subset that was picked to be rich in hits.
# CD40 NFkB inh: CD40 pathway inhibition in BL2 cells. BL2 NF-kB luciferase reporter, CD40L-induced, 4 h. inhibition, % at 10 µM. 83,000 tested, 0.94% active. AID 1053188;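 active = mean inhibition of at least 50% with a set share of replicates also reaching that level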;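 note: 0% = neutral control wells and 100% = IKK inhibitor VII at 50 µM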
# * = called active by the depositor; [ ] = another dose, or the depositor's remark.
SMILES,CD40 NFkB inh
Cc1ccc(/C=C2/CNC/C(=C\c3ccc(C)cc3)C2=O)cc1,65*[25 µM]
C[C@H]1CN([C@@H](C)CO)C(=O)c2c(c3ccccc3n2C)-c2ccccc2CO[C@@H]1CN(C)S(=O)(=O)c1cccc(F)c1,5
COc1ccc(-c2ccc(NC(=O)c3ccco3)cc2)nn1,82*
O=C(COC(=O)Cc1ccc(F)cc1)NC1CCCCCC1,14
O=C(Nc1ccc(F)cc1)c1nn(-c2ccccc2)c(=O)cc1Cl,85*
COc1ccccc1NC(c1cccnc1)c1ccc2cccnc2c1O (stereo not given),49*
CCCNC(=O)N1[C@@H](CO)[C@@H]2c3ccccc3N(C(=O)Nc3ccccc3)C[C@@H]21,-26
N#C[C@H]1[C@H](c2ccc(C#Cc3cccc(F)c3)cc2)[C@@H](CO)N1C(=O)C1CCCC1,42
C[C@H](NC(=O)[C@@H]1[C@@H](CO)[C@@H]2Cn3c(ccc(-c4ccncc4)c3=O)[C@@H]2N1C)c1ccccc1,-11[25 µM]
Cn1nc(-c2ccccn2)nc2c(=O)n(C)c(=O)nc1-2,101*
O=C(C[C@@H]1C[C@H]2c3cc(NC(=O)CC4CC4)ccc3O[C@H]2[C@@H](CO)O1)NCC1CC1,-10[25 µM]
c1cncc(-c2ccc(C3[C@@H]4CN(Cc5nccs5)C[C@H]3N4)cc2)c1 (stereo not given in full),12[25 µM]
COc1ccc(NC(=O)Nc2ccc3c(c2)C(=O)N([C@H](C)CO)C[C@@H](C)[C@@H](CN(C)Cc2ccc(C(F)(F)F)cc2)OCCCC[C@@H](C)O3)cc1,5
COc1ccc(-c2nc(NC(=O)c3nc4nccc(C)n4n3)sc2C)cc1,3
CCCc1cn(CC[C@@H]2CC[C@@H](NC(=O)Cc3cccnc3)[C@@H](CO)O2)nn1,7
N#C[C@H]1[C@@H](c2ccc(C#Cc3cccc(F)c3)cc2)[C@@H](CO)N1C(=O)C1CCCC1,1
COc1ccc2c3c([nH]c2c1)[C@H](CO)N(C(=O)Nc1ccc(F)cc1)CC31CN(S(=O)(=O)c2ccc(C)cc2)C1,18[25 µM]
Cn1cc(C(=O)c2ccccc2)cc1-c1nc2ccccc2n1C,-2
COc1ccccc1N1CCN(c2ccc(S(=O)(=O)N3CCN(C)CC3)cn2)CC1,3
O=C(Nc1cccc(-c2nc3ccccc3s2)c1)c1ccc2c(c1)OCO2,-37
COC(=O)c1ccccc1NC1=C/C(=N\S(=O)(=O)c2cccs2)c2ccccc2C1=O,33*
COC(=O)c1ccccc1NC(=O)COC(=O)/C=C/c1cccs1,10
COc1cccc(Nc2nc(-c3ccc4c(c3)OCCO4)cs2)c1,-94
C[C@@H]1CCCCO[C@H](CN(C)Cc2ccc3c(c2)OCO3)[C@H](C)CN([C@H](C)CO)C(=O)c2cc(NS(=O)(=O)c3cn(C)cn3)ccc2O1,0[25 µM]
CN1CCN(C(=O)C[C@@H]2CC[C@H]3[C@H](COc4ccc(NC(=O)C5CCC5)cc4C(=O)N3C)O2)CC1,-3
SMILES,CD40 NFkB inh
NCC(O)COCCC12CC3CC(CC(C3)C1)C2 (stereo not given),15
Cc1cccc(S(=O)(=O)N(C)C[C@H]2OCc3ccccc3-c3c(n(C)c4ccccc34)C(=O)N([C@H](C)CO)C[C@@H]2C)c1,9
Cc1ccccc1-c1ccccc1[C@H]1[C@@H](C#N)N(C(=O)c2cccc(F)c2)[C@H]1CO,13[25 µM]
O=C(Nc1ccccc1F)N1CCCCN2[C@@H](CO)[C@H](c3ccc(C#Cc4ccccc4)cc3)[C@@H]2C1,-4
N#C[C@H]1[C@H](c2ccccc2)[C@@H](CO)N1C(=O)c1ccc2c(c1)OCO2,-3[25 µM]
Cn1nc(-c2ccc(N3CCOCC3)c(NS(=O)(=O)c3ccccc3)c2)c2ccccc2c1=O,16
CCc1cnc(N2[C@H](C#N)[C@@H](c3ccc(C#CC(C)C)cc3)[C@@H]2CO)s1,9[25 µM]
CCc1cnc(N2[C@H](C#N)[C@H](c3ccc(C#CCC4CCCC4)cc3)[C@@H]2CO)s1,56*[25 µM]
C[C@H]1CN(C)C(=O)Cc2cc(N)ccc2O[C@H]1CN(C)C(=O)OC(C)(C)C,17
CCS(=O)(=O)c1c([N+](=O)[O-])ncn1C,95*
O=C(N[C@@H]1C=C[C@@H](CC(=O)N2CCC(Cc3ccccc3)CC2)O[C@@H]1CO)c1cnccn1,-8[25 µM]
CCN1[C@@H]2c3ccc(-c4ccc(F)cc4)c(=O)n3C[C@H]1[C@H](CO)[C@H]2C(=O)Nc1nccs1,-5[25 µM]
CCc1csc(N2[C@@H](C#N)[C@@H](c3ccc(C#Cc4ccc(F)cc4)cc3)[C@@H]2CO)n1,20[25 µM]
C/C=C/c1ccc([C@H]2[C@@H](CO)N(C(=O)c3cnccn3)C23CN(C(=O)C2CCC2)C3)cc1,-10[25 µM]
COCc1cc(=O)[nH]c(Nc2nc3ccccc3o2)n1,17
COC(=O)c1ccc2nc(NC(=O)C(C)(C)C)sc2c1,79*
COc1ccc(C2NC(C(=O)O)Cc3c2[nH]c2ccccc32)cc1OC (stereo not given),-14
